Holding throughout (assay): NCI-60 one-dose screen, 48 h (100 = growth as untreated, 0 = no growth, -100 = all killed)
For one test, the system named is NCI-H23 lung. The note with it: 10 µM unless noted.
In the next test the test system is NCI-H226 lung. The note with it: 10 µM unless noted.
Another test concerns NCI-H322M lung. The note with it: 10 µM unless noted.
Another test relates to HOP-62 NSCLC. The note with it: 10 µM unless noted.
The test system of a further test is HOP-92 NSCLC. The note with it: 10 µM.
For the next test, the system named is NCI-H522 lung. The note with it: 10 µM.
The next test relates to A549/ATCC NSCLC. The note with it: 10 µM unless noted.
The next test relates to 786-0 renal. The note with it: 10 µM unless noted.
The next test concerns COLO 205 colon. As to conditions: 10 µM unless noted.
The test system of another test is DU-145 prostate. As to conditions: 10 µM unless noted.
The test system of the next test is K-562 leukemia. As to conditions: 10 µM unless noted.
The subject of another test is MALME-3M melanoma. The note with it: 10 µM unless noted.
In a further test the test system is MDA-MB-231 breast. The note with it: 10 µM unless noted.
For another test, the system named is RXF 393 renal. The note with it: 10 µM unless noted.
A further test deals with SF-268 CNS. As to conditions: 10 µM unless noted.
The next test relates to SF-295 CNS. As to conditions: 10 µM unless noted.
A further test relates to SF-539 CNS. As to conditions: 10 µM unless noted.
A further test deals with UACC-257 melanoma. The note with it: 10 µM unless noted.
The subject of a further test is M14 melanoma. As to conditions: 10 µM unless noted.
Another test relates to NCI-H460 lung. The note with it: 10 µM unless noted.

Molecules are shown by their SMILES. The panel holds about 83,000 compounds, 20% with a hit somewhere; the sample as a whole holds those more often.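 In brief: 96-well plates, 48 h treatment, single concentration, percent growth endpoint.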 Values without a mark were called inactive. Calls of active or inactive are those of the source. Rule for the calls: active = growth percent below 10; inactive = the rest.

For the compound `Cc1ccc(CC(=O)O)c(C)c1`, the growth is 91.3% with NCI-H23 lung; 99.8% in the test on NCI-H226 lung; 108% in the test on NCI-H322M lung; 99.6% in the test with HOP-62 NSCLC; 98.5% in the test with HOP-92 NSCLC; 85% in the test with NCI-H522 lung. Further, the growth in the test on A549/ATCC NSCLC is 94.5%; in the test with 786-0 renal, 105%; with COLO 205 colon it was 113%; in the test with DU-145 prostate, 107%; in the test with K-562 leukemia, 104%; with MALME-3M melanoma it was 110%. The growth in the test with MDA-MB-231 breast was 105%; in the test with RXF 393 renal it was 121%; with SF-268 CNS, 96.3%; in the test with SF-295 CNS it was 97.1%; in the test with SF-539 CNS, 106%; in the test with UACC-257 melanoma it was 91.7%. The growth in the test with M14 melanoma was 102%.

`CCN(CC)CCOC(=O)c1cccnc1`: the growth is 95.8% in the test with NCI-H23 lung; 90.3% in the test on NCI-H226 lung; 100% in the test on NCI-H322M lung; 94.6% in the test on HOP-62 NSCLC; 101% in the test with NCI-H460 lung; 99.8% in the test on 786-0 renal. For the same compound, the growth with COLO 205 colon was 119%; with DU-145 prostate, 109%; in the test on K-562 leukemia it was 92.7%; in the test on MALME-3M melanoma, 91.3%; in the test with MDA-MB-231 breast it was 105%; in the test with RXF 393 renal it was 103%. The growth in the test with SF-268 CNS was 102%; with SF-295 CNS it was 101%; with SF-539 CNS it was 102%; in the test on M14 melanoma, 102%.

Turning to `COc1ccc(CNCCCN2C(=O)c3ccc4c5c(ccc(c35)C2=O)C(=O)N(CCCNCc2ccc(OC)c(OC)c2OC)C4=O)c(OC)c1OC`, the growth was -74.8% (active) in the test on NCI-H23 lung; -64.7% (active) in the test with NCI-H226 lung; -60.5% (active) in the test with NCI-H322M lung; -44.3% (active) in the test on HOP-62 NSCLC; -43.5% (active) with HOP-92 NSCLC; -88.6% (active) in the test with NCI-H522 lung. For the same compound, the growth with A549/ATCC NSCLC is -89.4% (active); in the test with 786-0 renal, -78.8% (active); in the test with COLO 205 colon it was -43.9% (active); in the test with DU-145 prostate it was -96% (active); in the test with K-562 leukemia it was -49.1% (active); in the test on MALME-3M melanoma, -78.5% (active). For the same compound, the growth in the test on MDA-MB-231 breast is -53.1% (active); in the test with RXF 393 renal, -91.9% (active); in the test with SF-268 CNS, -88.4% (active); in the test on SF-295 CNS, -76.8% (active); in the test on SF-539 CNS, -80.1% (active); in the test with UACC-257 melanoma, -97.5% (active). The growth in the test with M14 melanoma is -60.6% (active).

As for `C[n+]1c2ccccc2c(Nc2ccc(NS(=O)(=O)CCCCN=C(N)N)cc2)c2ccc(N)cc21`, the growth in the test with NCI-H23 lung is 26%; with NCI-H226 lung it was 41%; in the test with NCI-H322M lung it was 71.4%; in the test with HOP-62 NSCLC, 32.2%; in the test with NCI-H460 lung, 10.9%; with 786-0 renal it was 44.1%. The growth is 50.4% in the test on COLO 205 colon; 23.7% in the test with DU-145 prostate; 41% with K-562 leukemia; 32.6% in the test on MALME-3M melanoma; 93.9% in the test with MDA-MB-231 breast; 71% in the test on RXF 393 renal. The growth with SF-268 CNS was 39.7%; in the test on SF-295 CNS, 5.07% (active); in the test on SF-539 CNS, 43%; in the test with M14 melanoma it was 53.2%.

For `CCN(CCO)CCNc1ccc(C)c2sc3cc(OC)ccc3c(=O)c12`, the growth is 79.6% with NCI-H23 lung; 73.5% with NCI-H226 lung; 76.1% with NCI-H322M lung; 62% in the test on HOP-62 NSCLC; 55.8% in the test with HOP-92 NSCLC; 62.6% in the test with NCI-H522 lung. Besides, the growth was 59.4% in the test on A549/ATCC NSCLC; 66.6% in the test with 786-0 renal; 48.9% with COLO 205 colon; 72.2% in the test on DU-145 prostate; 20.1% in the test with K-562 leukemia; 103% with MALME-3M melanoma. The growth in the test on MDA-MB-231 breast was 64.2%; with RXF 393 renal it was 71.4%; in the test with SF-268 CNS it was 70.1%; in the test on SF-295 CNS, 73.7%; in the test on SF-539 CNS it was 77.2%; in the test on UACC-257 melanoma, 103%. Besides, the growth in the test with M14 melanoma is 79.3%.

Consider `CC(=O)OCC(=O)[C@@]1(O)[C@H](C)C[C@H]2[C@@H]3C=C(C)C4=Cc5c(cnn5-c5ccc(F)cc5)C[C@]4(C)[C@H]3[C@@H](O)C[C@@]21C`, for which the growth in the test on NCI-H23 lung was -28.2% (active); with NCI-H226 lung, 59.9%; with NCI-H322M lung, 49.9%; with HOP-62 NSCLC, -11.8% (active); with HOP-92 NSCLC, 24.4%; with NCI-H522 lung, -23.7% (active). The growth is 16.7% in the test with A549/ATCC NSCLC; -26.5% (active) in the test on 786-0 renal; -39.2% (active) with COLO 205 colon; 13.9% with DU-145 prostate; 12.6% in the test with K-562 leukemia; 61.8% with MALME-3M melanoma. In addition, the growth in the test with MDA-MB-231 breast was 53.1%; with RXF 393 renal, -12.3% (active); in the test on SF-268 CNS it was 34.2%; with SF-295 CNS, -32.2% (active); with SF-539 CNS, -39.6% (active); in the test with UACC-257 melanoma, 49.8%. Moreover, the growth in the test on M14 melanoma was 32.6%.

As to `CCCCCCCCCCCCCCCCCC(=O)Nc1ccc(O)cc1`, the growth in the test on NCI-H23 lung is 98.7%; with NCI-H226 lung it was 102%; in the test on NCI-H322M lung, 97%; in the test on HOP-62 NSCLC, 91.4%; in the test on NCI-H460 lung, 100%; with 786-0 renal it was 79%. Moreover, the growth with COLO 205 colon was 93%; in the test with DU-145 prostate, 103%; in the test on K-562 leukemia, 96.6%; in the test on MALME-3M melanoma, 94.1%; in the test with MDA-MB-231 breast, 86.3%; in the test on RXF 393 renal, 99.6%. For the same compound, the growth in the test on SF-268 CNS is 84.2%; in the test with SF-295 CNS, 106%; in the test on SF-539 CNS, -16% (active); in the test on M14 melanoma, 103%.

As for `CCN(CC)c1ccc2nc3ccc(N=Nc4ccc(O)cc4)cc3[n+](-c3ccccc3)c2c1`, the growth in the test with NCI-H23 lung is 63.9%; in the test on NCI-H226 lung it was 98.1%; in the test with NCI-H322M lung, 95.8%; with HOP-62 NSCLC, 52.5%; with HOP-92 NSCLC, 88.4%; with NCI-H522 lung, 37.2%. Moreover, the growth is 35.9% in the test on A549/ATCC NSCLC; 88.5% in the test on 786-0 renal; -6.39% (active) in the test on COLO 205 colon; 82.1% with DU-145 prostate; 18.2% with K-562 leukemia; 35.4% with MALME-3M melanoma. Further, the growth with MDA-MB-231 breast was 20.9%; in the test with RXF 393 renal, 30.6%; in the test on SF-268 CNS, 81%; in the test on SF-295 CNS, 66.8%; in the test on SF-539 CNS it was 89.5%; in the test on UACC-257 melanoma it was -1.57% (active). Also, in the test with M14 melanoma, the growth was 61.3%.

For the compound `OCCN1CCN(CC/C=C2/c3ccccc3Sc3ccc(C(F)(F)F)cc32)CC1`, the growth was 72.3% in the test with NCI-H23 lung; 91% in the test on NCI-H226 lung; 72.6% in the test on NCI-H322M lung; 75.9% in the test with HOP-62 NSCLC; 82.7% in the test on NCI-H460 lung; 71.2% in the test with 786-0 renal. For the same compound, the growth with COLO 205 colon was 1.04% (active); with DU-145 prostate, 82.7%; in the test on K-562 leukemia it was 6.74% (active); with MALME-3M melanoma, 69%; in the test with MDA-MB-231 breast, 80.7%; in the test on RXF 393 renal it was 59.6%. Also, the growth with SF-268 CNS was 70.7%; in the test with SF-295 CNS it was 88.7%; with SF-539 CNS, 87.6%; with M14 melanoma, 58.5%.
